Screening results from PubChem.
FLuc modulator: firefly luciferase modulation, counter-screen for miR-21 project; 6.9% of 360,000 active; AID 588342; purified FLuc, Km substrates, luminescence inhibition; Potency, µM (doses to about 57.5 µM), without a hit: top-dose activity change, negative = inhibition, hits mostly inhibitors; P08659;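 further: plate controls were vehicle for no effect and reference inhibitor for full effect; nearly all actives have a fitted effect of over 55% in size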
Target sequence (P08659 whole entry, looked up): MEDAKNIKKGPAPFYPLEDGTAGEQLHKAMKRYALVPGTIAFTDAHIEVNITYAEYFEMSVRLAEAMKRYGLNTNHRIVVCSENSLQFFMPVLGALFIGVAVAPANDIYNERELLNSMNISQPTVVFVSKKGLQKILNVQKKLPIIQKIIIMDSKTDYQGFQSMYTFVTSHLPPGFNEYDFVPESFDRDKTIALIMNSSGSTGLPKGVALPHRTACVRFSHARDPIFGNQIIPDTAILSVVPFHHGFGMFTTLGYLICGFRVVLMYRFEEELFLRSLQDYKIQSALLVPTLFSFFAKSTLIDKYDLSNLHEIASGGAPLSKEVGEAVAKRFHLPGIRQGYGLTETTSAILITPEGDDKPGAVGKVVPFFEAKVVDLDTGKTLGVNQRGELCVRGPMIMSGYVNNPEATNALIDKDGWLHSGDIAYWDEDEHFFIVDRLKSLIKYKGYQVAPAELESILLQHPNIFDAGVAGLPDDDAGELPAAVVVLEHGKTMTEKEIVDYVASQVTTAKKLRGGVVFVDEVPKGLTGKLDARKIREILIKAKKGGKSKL
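Purified P. pyralis luciferase, 10 nM final, with Km-level 10 uM D-luciferin and 10 uM ATP in 50 mM Tris acetate pH 7.5, 10 mM Mg acetate, 0.01% Tween-20, 0.05% BSA; 6-point qHTS titration about 60 µM downward; luminescence read.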
SMN2 splice up: SMN2 splice variant enhancement | HEK293 SMN2-luciferase splicing reporter, luminescence, 30-36 h | Potency, µM (series often up to 46.1 µM), inactives show at the top dose activity change, positive = activation, most hits filed as activators | 2.8% of 210,000 active; further: % of control where 0% means no effect; nearly all actives have a fitted effect of over 55% in size
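HEK293 cells carry an SMN2 […]–luciferase reporter in which exon 7 inclusion puts luciferase in frame. Cells were plated 10-12 h before compound addition, then incubated 30-36 h at 37C. ONE-Glo luminescence was read; sodium butyrate at 4.5 mM final served as control.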
ELG1 genotox: induces genotoxicity in HEK293T cells with luciferase-tagged ELG1; HEK293T ELG1-luciferase reporter, luminescence, 16 h; 1.3% of 330,000 active; AID 504466; Potency, µM (series often up to 46 µM), inactives show at the highest dose activity change, positive = activation, most hits filed as activators; further: % of control where 0% means no effect; nearly all actives have a fitted effect of over 60% in size
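16 hr compound incubation (37 °C, 5% CO2) of HEK293T cells carrying luciferase-tagged ELG1; luciferase then measured by ONE-Glo luminescence after 30 min at RT.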
Rab9 promoter act: activates the Rab9 promoter; AID 485297; 2.8% of 320,000 active; Potency, µM (titrated, usually from 9.22 µM), inactives show top-dose activation, negative = inhibition, most hits filed as activators; Huh7 Rab9 promoter-luciferase reporter, luminescence, 24 h; further: % of control where 0% means no effect; nearly all actives have a fitted effect of over 60% in size
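Huh7 reporter line, Rab9 promoter upstream of luciferase. Compound exposure 24 h at 37 °C in reduced-serum medium with 10% FBS. Read-out: luminescence.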
NPC1 prom act: activators of NPC1 promoter. Huh7 NPC1 promoter luciferase reporter, 24 h. 2.4% of 320,000 active. Potency, µM (highest dose often 9.22 µM), without a hit: at the highest dose activation, actives largely listed as activators. AID 485313; further: % of control where 0% means no effect; nearly all actives have a fitted effect of over 60% in size
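Huh7 cells stably carrying NPC1 promoter–luciferase, plated in Opti-MEM with 10% FBS for 2 h, were exposed to compound in DMSO for 24 h at 37 °C; luciferase reagent was added for 10 min and luminescence read.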
An asterisk follows results filed as active; ? = inconclusive; nt = no result shown; [ ] = another dose, or the depositor's remark. Compounds with a hit are over-represented: about 7.5% of the library has one in this group of screens. The call rests on the fitted dose curve; in most records, active means well fitted curve in the direction sought with a large enough effect; inconclusive means small, poorly fitted or top-dose-only effect, or another doubt; inactive means no such curve, though single readings can be large; an effect the other way counts as inactive or inconclusive. Potency means the concentration at half of the fitted maximal effect.

SMILES	FLuc modulator	SMN2 splice up	ELG1 genotox	Rab9 promoter act	NPC1 prom act
COc1ccc(OCCn2cc(/C=C(\C#N)C(=O)NCc3ccco3)c3ccccc32)cc1	1%	26%	15%	-3%	2%
Cc1ccc(-n2nc3ccc(N)cc3n2)cc1Cl	0.67µM*	nt	?	?	?
COc1ccccc1NC(=O)COc1ccc(CO)cc1Cl	6.7µM*	76%	15µM*	?	?
COc1ccc(Oc2nccc(-c3ccc(F)cc3)c2C#N)cc1	0%	-4%	9%	23%	28%
Cc1cc(=O)[nH]c(N/N=C/c2c(C)nn(-c3ccccc3)c2C)n1	-19%	-4%	-5%	-2%	-6%
O=C(CSc1nnc(-c2ccccn2)n1Cc1ccccc1)NC1CCCC1	0%	-6%	-3%	6%	-2%
COc1ccc(CNC(=O)CCS(=O)(=O)c2cc(Br)cc3c2N(C(=O)C2CC2)CC3)cc1	2%	11%	nt	nt	nt
CCCn1c(CCC(=O)Nc2cccc(CC)c2)nc2cccnc21	-7%	-11%	nt	nt	nt
CC(=O)c1c(C)nc(Nc2nc3ccccc3s2)nc1C	0.76µM*	nt	?	?	?
CCc1cccc(NC(=O)Nc2cccs2)c1	8.5µM*	13µM*	?	2.8µM*	?
COc1ccc(NC(=O)CSc2ncn(-c3ccccc3)n2)cc1Cl	?	-3%	2%	1%	-7%
COc1ccc(Nc2nnc(SCC(=O)NC3CCS(=O)(=O)C3)s2)cc1 (centres undefined)	5.4µM*	nt	11%	23%	22%
O=C(Nc1cccc(F)c1)Nc1ccc2c(c1)OCO2	7.6µM*	nt	?	2.8µM*	2.2µM*
Cc1ccc2nc3sc(C(=O)NCc4ccco4)c(N)c3cc2c1	0.85µM*	4.5µM*	9.2µM*	2µM*	?
Cc1[nH]n(-c2ccccc2)c(=O)c1N=Nc1ccccc1	4.8µM*	14µM*	?	?	?
Cc1nc(-c2ccc(Cl)cc2)sc1C(=O)O	15µM*	11µM*	?	?	?
COc1cc(OC)c(C(=O)NCCCN2CCOCC2)cc1OC	0%	-2%	-1%	-5%	-1%
CCOCC(=O)Nc1ccc(F)c(F)c1	-2%	3%	nt	nt	nt
O=C(c1ccc(F)cc1)c1ccc(N2CCCC2)cc1	12µM*	nt	14µM*	?	?
Cc1[nH]n(C(N)=S)c(=O)c1N=Nc1cc(C(F)(F)F)ccc1Cl	-16%	nt	-13%	-10%[1.84 µM]	0%
Cc1ccc(NC(=O)CCS(=O)(=O)c2cccc3nonc23)cc1	-7%	0%	0%	13%	1%
CCc1nc2oc3ccccc3c(=O)c2c(=O)n1-c1ccc(C)cc1	17µM*	nt	?	23%	16%
O=C(CSc1nnc(SCc2ccccc2)s1)N/N=C/c1ccc(Cl)cc1Cl	0%	7%	5%	-3%	1%
Cc1ccsc1/C=C1\SC(N)=NC1=O	?	15%	14%	25%	18%
CC(=O)Nc1nc2ccc(-c3nc4ccccc4o3)cc2s1	3.4µM*	5µM*	?	4.5µM*	2.2µM*
Cc1ccc(C(=O)O)cc1NC(=S)NC(=O)c1ccc(-c2ccc(Cl)cc2)o1	?	nt	2%	-2%	-1%
O=C(Nc1ccc(NC(=O)c2cc3ccccc3o2)cc1)c1ccc2c(c1)OCCO2	-2%	-33%	10%	-13%	-13%
CCCCN(C)CCNC(=O)c1ccc(Cn2c(=O)[nH]c3cc(OC)c(OC)cc3c2=O)cc1	-2%	10%	nt	nt	nt
